Only some compounds are listed: those with a hit (about 1.7% of all), similar ones and a draw of the others.
DUSP3 inh: blocks human VHR1 dual specificity phosphatase. P51452. recombinant VHR phosphatase, pNPP absorbance. inhibition, % at 13.3 µM. actives 0.52% (n = 290,000); in the data active = inhibition above about 50%
CCHF vOTU inh: CCHFV vOTU protease inhibition; Pep-AMC fluorescence; inhibition, % at 11.5 µM; actives 0.55% (n = 370,000); AID 651958; in the data active = inhibition above about 30%; note: 0% = vehicle wells with enzyme and 100% = no enzyme wells
3CLpro inhibitor: SARS-CoV 3CLpro protease inhibition; P0C6X7; recombinant SARS-CoV 3CLpro, quenched FRET peptide cleavage; inhibition, % at 6 µM; actives 0.14% (n = 290,000); AID 1706; in the data active = inhibition above about 12%
RecA splice inh: Mtb RecA intein splicing inhibition; P9WHJ3; cell-free RecA intein splicing, fluorescence; actives 0.75% (n = 290,000); inhibition, % (no concentration beside the values); in the data active = inhibition above about 30%;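 note: 0% = vehicle wells and 100% = reference inhibitor control wells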
SSB-PriA inh: inhibitors of Klebsiella pneumoniae PriA binding to SSB C-terminal tail. AlphaScreen SSBct-PriA binding, biotinylated peptide. inhibition, % at 33 µM. actives 0.6% (n = 430,000). AID 1272365; in the data active = inhibition mostly above about 37%, no sharp cut-off; inactive = mostly below about 20%;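 note: plate controls were negative control peptide for no effect and reference peptide for full effect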
* hit, by the source's call; i = inactive; x = no result given; + = active, no number; ! = a repeat was not active.

SMILES | DUSP3 inh | CCHF vOTU inh | 3CLpro inhibitor | RecA splice inh | SSB-PriA inh
O=[N+]([O-])c1ccc(N2CCCCC2)c2ncccc12 | 11 | 7 | 0 | x | 51*
Nc1cc(N)nc(SCC(=O)Nc2ccc3c(c2)OCCCO3)n1 | -8 | -11 | -1 | -1 | -4
CCCN1CCCc2cc(CCNC(=O)COCC)ccc21 | x | x | x | x | 51
O=C(CSc1cccc2cccnc12)NN=Cc1cccnc1 | x | x | x | x | 83*
O=C(Cn1nc(C(F)F)cc1C1CC1)N1CCCC1 | 59* | 3 | 0 | 1 | -5
COCC(=O)Nc1cc(C)cn(Cc2c(F)cccc2Cl)c1=O | 31 | -13 | -7 | 3 | -4
Cc1ccc(-n2[nH]c(C)c(/C=N/NC(=O)c3ccc([N+](=O)[O-])cc3)c2=O)c(C)c1 | 11 | 7 | 4 | 32* | x
CCN(Cc1cnc2ccccn12)S(=O)(=O)c1cc(F)ccc1OC | x | x | x | x | -14
O=c1[nH]nc(Sc2ncnc3sccc23)n1CCc1ccccc1 | 34 | -15 | -3 | 31* | 4
c1ccc(OC2CC3CCC(C2)N3)nc1 (centres undefined) | x | x | x | x | 96*
CCCNC(=O)C1CCN(c2ccc(S(=O)(=O)N3CCOCC3)cc2Cl)CC1 | 57* | 14 | 4 | 1 | 2
Cc1cc(C(=O)Nc2nnc(-c3ccccc3)o2)nn1C | x | x | x | x | -1
Cc1ccc(NC(=S)N/N=C/c2ccc([N+](=O)[O-])s2)cc1 | 32 | 21 | -3 | -8 | x
Cc1ccc(NC(=O)CC2SC(=O)N(Cc3ccccc3)C2=O)c(C)c1 (centres undefined) | x | x | x | x | 5
O=C(/C=C/c1ccc(F)cc1)NC(=S)NNC(=O)c1cnccn1 | -40 | -4 | 1 | 6 | 40*
CCOc1ccnc2c1c(=O)n(Cc1c(F)cccc1Cl)c(=O)n2C | x | x | x | x | -2
O=C(NCc1ccc(F)cc1)C1CCCN1C(=O)Nc1ccc(F)cc1 (centres undefined) | 4 | -7 | -1 | -1 | -6
CCS(=O)(=O)C1=NN2C(=N)/C(=C\c3ccc(OS(=O)(=O)c4ccccc4)c(OC)c3)C(=O)N=C2S1 | 12 | x | 9 | 10 | x
O=Cc1c(C(=O)O)n(Cc2ccc(Cl)cc2)c2ccccc12 | -4 | 13 | 4 | -21 | 2
COc1ccccc1/C=N/Nc1ccc(S(=O)(=O)Nc2ccccc2OC)cc1[N+](=O)[O-] | x | x | x | x | i
NC(=O)[C@@H]1CCCNc2c(I)cc([N+](=O)[O-])cc2C(=O)N[C@@H](CO)C(=O)N[C@@H](Cc2ccc(O)cc2)C(=O)N1 | -3 | 5 | 1 | 0 | 2
COc1nccnc1NS(=O)(=O)c1ccc(NC(=S)NC(=O)c2ccccc2)cc1 | 52* | 4 | -1 | -1 | -7
COC1(CNC(=O)c2ccccc2C)Cc2ccccc2C1 | x | x | x | x | 2
CCc1cc(=O)n(CC(=O)NCc2ccco2)c(-n2nc(C)cc2C)n1 | x | x | x | x | -2
CCOC(=O)/C=c1\s/c(=C(\C#N)C(=O)NC)n(-c2ccccc2)c1=O | 34 | 10 | -4 | -1 | x
SMILES | DUSP3 inh | CCHF vOTU inh | 3CLpro inhibitor | RecA splice inh | SSB-PriA inh
COC(=O)c1ccc(C2C(S(=O)(=O)c3ccc(C)cc3)=C(O)C(=O)N2c2ccc(OC)cc2)cc1 (centres undefined) | x | x | x | x | -12
CC1(C)Cc2c(sc3ncn4nnnc4c23)CO1 | 52* | x | x | x | x
O=C(N=C1SC2CS(=O)(=O)CC2N1c1ccc(Cl)cc1)C1CCCO1 (centres undefined) | -5 | 7 | -2 | 5 | 1
COc1ccc(NC(=O)C2CC(=O)N(c3ccccc3C)C2)c(OC)c1 (centres undefined) | 58* | 5 | -2 | 0 | -4
O=C(Nc1ccc(C(=O)Nc2nc(-c3ccccn3)cs2)cc1)NC1CC1 | x | x | x | x | 93*
Nc1ccnc(-c2ccccn2)n1 | x | x | x | x | 151*
COc1ccc(OC)c(Nc2nc(CC(=O)NCc3ccccc3Cl)cs2)c1 | x | x | x | x | 22
CS(=O)(=O)Nc1ccc2c(c1)C(=O)Nc1ccccc1O2 | x | x | x | x | -11
O=C1NC(=S)NC(=O)C1=Cc1ccc(N2CCOCC2)cc1 | x | x | x | x | -5
CCOc1ccccc1N(C)S(=O)(=O)c1ccc2c(c1)CC(C)N2C(=O)C1CC1 (centres undefined) | 50* | -2 | -4 | 1 | -11
COc1ccc(CC(=O)NC(C)c2nnc(SCC(=O)c3ccc(OC)cc3)n2C)cc1 (centres undefined) | 22 | -9 | 4 | 1 | 23
COc1cccc2cc(-c3nnc(NC(=O)C4CC(=O)N(c5ccc(F)cc5)C4)o3)oc12 (centres undefined) | x | x | x | x | 3
O=C(O)C1CCCN1S(=O)(=O)c1cccc(C(F)(F)F)c1 (centres undefined) | x | x | x | x | -11
Cc1cc(C)c(NC(=O)CN2C(=O)c3cccc4cccc(c34)C2=O)c(C)c1 | x | x | x | x | -8
COc1ccc(C(=O)NN=Cc2cccc3cccnc23)cc1 | x | x | x | x | 80*
CCN(CC)c1ccc(N)cc1 | x | x | x | x | 65*
Cn1c(=O)c(C(=O)NCc2ccc(Cl)cc2)c(O)c2ccccc21 | 30 | 2 | -5 | -6 | -21
NC(=NOC(=O)c1ccc(Br)o1)c1cccnc1 | x | x | x | x | -3
O=C(CSc1nc2ccccc2o1)NN=Cc1ccc(O)c(O)c1 | x | x | x | x | 12
N#Cc1c(-c2ccccc2)c(-c2ccccc2)nn(CC(=O)NNC(=O)Nc2ccc(Cl)c(Cl)c2)c1=O | -15 | 4 | 2 | 11 | 52*
COc1cccc(CNC(=O)CSc2nc3cc(-c4ccccc4)sc3c(=O)n2C)c1OC | x | x | x | x | -16
O=C(Cc1c[nH]c2ccccc12)Nc1ccc(Nc2ccncc2)cc1 | x | 15 | x | x | x
CCCN1CCCc2cc(CCNC(=O)COc3ccccc3F)ccc21 | x | x | x | x | 83*
COc1ccc(C)cc1NC(=O)Cn1cnc2c(-c3ccccc3)csc2c1=O | x | x | x | x | -3
CC(C)(Cc1ccc(O)cc1)NC(=O)SCc1ccccc1 | 51* | 7 | 6 | -3 | 5
SMILES | DUSP3 inh | CCHF vOTU inh | 3CLpro inhibitor | RecA splice inh | SSB-PriA inh
CCCCN=C[C@]12CCC(O)CC1(O)CCC1[C@@H]2CC[C@]2(C)[C@H](C3C=CC(=O)O3)CCC12O (some centres undefined) | -6 | 3 | -3 | -2 | 66*
O=C(c1cc(=O)c2ccccc2o1)N1CCN(c2ccc(-n3cncn3)nn2)CC1 | x | x | x | x | -27
COCCCN1C2=C(C(=O)CC(C)(C)C2)C(c2ccc(OC)c(OC)c2)C2=C1CC(C)(C)CC2=O | 51* | -3 | 3 | -2 | -8
O=c1oc2ccccc2n1Cc1cccc(F)c1 | 53* | -11 | 1 | 1 | -3
NC(=O)c1ccc(C(N)=NS(=O)(=O)c2cc(C(F)(F)F)cc(C(F)(F)F)c2)cc1 | x | x | x | x | 2
NS(=O)(=O)c1ccc(O)c(N2C(=O)c3cccc4c(C(=O)c5ccccc5)ccc(c34)C2=O)c1 | -5 | x | 7 | x | 46*
O=C(NCC(c1cccc2ccccc12)N1CCCC1)C(=O)Nc1ccc2c(c1)OCCO2 (centres undefined) | x | x | x | x | 48*
NC1=NC2(CCCCC2)N(c2ccc(F)cc2)C(N)=N1 | 53* | 12 | -3 | 3 | -6
CCOc1ccccc1OCCCCN1CCCC1 | -22 | 2 | -8 | -5 | -6
Cn1c(Cc2cccs2)nnc1SCc1nc2ccccc2[nH]1 | 53* | -5 | -2 | -1 | -5
CCC1CCCCN1CCCNC(=O)C1CCCN(S(=O)(=O)N2CC(C)CC(C)C2)C1 (centres undefined) | 54* | 9 | -4 | 1 | 3
CC1CCN(C(=O)c2[nH]cnc2C(=O)N[C@@H](C)C(=O)OCc2ccccc2)CC1 | 15 | -4 | x | 0 | 44*
O=C(CSc1nnc(CNC(=O)c2ccco2)o1)Nc1ccc(F)cc1F | 52* | 11 | -5 | -3 | 7

Screening results: PubChem, several laboratories
